Screening results: PubChem, The Scripps Research Institute Molecular Screening Center
An excerpt weighted towards active compounds, which were near 2.8% of everything screened.
Fam108B inh: blocks mouse Fam108B hydrolase in RBBP9 counter-screen | recombinant Fam108B, FP-Rh probe fluorescence polarization | inhibition, % at 9.51 µM | 300,000 tested, 0.33% active | AID 1947;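 active = inhibition above the screen mean inhibition plus 3 SD, computed separately per campaign, cut at about 18% in these data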;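 note: inhibitors lower polarization as less probe binds the enzyme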
PAFAH1B2 FP inh: inhibitors of human PAFAH1B2; P68402; recombinant PAFAH1B2, FP-rhodamine activity probe, fluorescence polarization; inhibition, % at 3.39 µM; 340,000 tested, 1.2% active;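 active = inhibition above the mean of all tested compounds plus 3 SD, cut at about 24% in these data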
Target sequence (P68402 whole entry, looked up): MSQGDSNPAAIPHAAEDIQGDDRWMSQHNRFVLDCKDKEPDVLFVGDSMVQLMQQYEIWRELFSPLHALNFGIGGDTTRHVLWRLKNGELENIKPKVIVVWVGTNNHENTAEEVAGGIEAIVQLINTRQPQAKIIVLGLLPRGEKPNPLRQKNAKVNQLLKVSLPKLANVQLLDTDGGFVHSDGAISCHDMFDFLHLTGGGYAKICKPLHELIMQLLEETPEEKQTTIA
PAFAH2 FP inh: inhibitors of human PAFAH2; recombinant PAFAH2, FP-rhodamine activity probe, fluorescence polarization; AID 492956; Q99487; 340,000 tested, 0.99% active; inhibition, % at 3.39 µM;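 active = inhibition above the mean over all tested compounds plus 3 SD, cut at about 30% in these data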;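 note: inhibitors block probe labeling of enzyme so polarization drops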
PME-1 primary: PME-1 (human) inhibition; recombinant PME-1, FP-Rh probe fluorescence polarization; inhibition, % at 5.9 µM; 320,000 tested, 0.53% active; AID 2130;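 active = inhibition above the campaign mean of all compounds plus 3 SD, cut at about 26% in these data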;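 note: competitive labeling of PME-1 active site by serine hydrolase directed probe; inhibitors block probe labeling so polarization falls and inhibition rises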
PAFAH1B3 inh: PAFAH1B3 (human) inhibition | AID 492972 | recombinant PAFAH1B3, FP-rhodamine probe, fluorescence polarization | inhibition, % at 3.39 µM | Q15102 | 340,000 tested, 0.28% active;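 active = inhibition above the screen-wide average of all tested compounds plus 3 SD, cut at about 25% in these data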
Target sequence (Q15102 whole entry, looked up): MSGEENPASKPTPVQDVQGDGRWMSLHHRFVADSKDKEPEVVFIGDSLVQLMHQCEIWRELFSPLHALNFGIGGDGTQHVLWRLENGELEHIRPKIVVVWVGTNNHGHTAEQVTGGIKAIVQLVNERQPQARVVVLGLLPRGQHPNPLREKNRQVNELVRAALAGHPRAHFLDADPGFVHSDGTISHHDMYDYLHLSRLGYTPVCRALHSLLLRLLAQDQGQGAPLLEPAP
pPAFAH FP inh: pPAFAH (human) enzyme inhibition; Q13093; recombinant pPAFAH, FP-rhodamine probe fluorescence polarization; inhibition, % at 3.39 µM; 330,000 tested, 1.5% active;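 active = inhibition above the mean inhibition across the screen plus 3 SD, cut at about 25% in these data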;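 note: inhibitors block binding of the rhodamine activity-based probe so polarization drops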
Fam108b inh conf: Fam108b (mouse) hydrolase inhibition, confirmation assay | shares compounds with Fam108B inh | recombinant Fam108b, FP-Rh probe fluorescence polarization | inhibition, % at 9.51 µM | 930 tested, 44% active | AID 1978;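 active = inhibition above a limit from the primary screen, the mean over all compounds plus 3 SD, cut at about 19% in these data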;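 note: inhibitors free the probe so polarization falls as inhibition rises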
Fam108b inh: mouse ABHD17B inhibition; shares compounds with Fam108B inh; recombinant Fam108b, gel-based ABPP, fluorophosphonate probe; inhibition, % at 20 µM; 260 tested, 44% active; in the data active = inhibition above about 40%
Large screens that a line does not name were inactive (follow-up assays come after a bar, where shown).

O=C(c1ccc(N2CCCC2=O)cc1)N1CCN(c2ccccc2F)CC1	none
COc1cc(OC)cc(-c2c(C#Cc3ccsc3)c3cc(-c4cccc5[nH]cc(C=O)c45)ccc3n2C)c1	none (no result: Fam108B inh, PME-1 primary)
CC(C)c1ccc(S(=O)(=O)/N=C2/C=C(Sc3ncn[nH]3)C(=O)c3ccccc32)cc1	Fam108B inh 57.5, PAFAH1B2 FP inh 45.7, PAFAH2 FP inh 51.1, PME-1 primary 41.5, PAFAH1B3 inh 48.7 | Fam108b inh conf 35.5
O=C(NCC(=O)N1CCN(C(c2ccccc2)c2ccccc2)CC1)c1ccccc1F	none
COc1cc([N+](=O)[O-])ccc1NC(=O)Nc1ccc2c(c1)OCCO2	Fam108B inh 18.8 | Fam108b inh conf inactive
COc1ccc(N/N=C(\C=N\O)C(=O)c2ccc(OC)cc2)cc1	Fam108B inh 47.2, PME-1 primary 57.4 | Fam108b inh conf 42.3
COc1ccc(-c2nc(SCC(=O)NCc3ccco3)c(-c3ccccc3)[nH]2)cc1OC	Fam108B inh 19.9 | Fam108b inh conf inactive
Clc1ccc2[nH]c3c(c2c1)CCc1cn[nH]c1-3	Fam108B inh 22.1, PME-1 primary 39.8 | Fam108b inh conf inactive
CC1(C)CC(=O)c2c(O)cc(O)cc2O1	none
COC(=O)c1ccccc1NC(=O)COC(=O)/C=C/c1ccco1	none
CN(C)c1ccc(C=NN2C(=S)SC(C)(C)C2N(O)C(=O)Nc2ccc([N+](=O)[O-])cc2)cc1 (configuration not stated)	none (no result: Fam108B inh, PAFAH1B2 FP inh, PAFAH2 FP inh, PME-1 primary, PAFAH1B3 inh, pPAFAH FP inh) | Fam108b inh 95.0
Nc1cc2nsnc2cc1Br	Fam108B inh 71.2, PAFAH1B2 FP inh 43.2, PAFAH2 FP inh 56.3, PME-1 primary 46.6, PAFAH1B3 inh 59.5 | Fam108b inh conf 62.3 | Fam108b inh 50.0
O=c1cc(-c2ccccc2)[nH]n1-c1ccccc1	none (no result: Fam108B inh, PME-1 primary, pPAFAH FP inh)
Oc1ccc(C=NNc2ccnc3cc(Cl)ccc23)cc1O	none (no result: Fam108B inh, PAFAH1B2 FP inh, PAFAH2 FP inh, PME-1 primary, PAFAH1B3 inh, pPAFAH FP inh) | Fam108b inh 85.0
C=CCn1c(SCC(=O)O)nc2sc(CC)cc2c1=O	none
O=C(CCc1ccc(Oc2cc([N+](=O)[O-])cc([N+](=O)[O-])c2)cc1)Nc1cccc(Cl)c1	Fam108B inh 27.5 | Fam108b inh conf inactive
O=C(COC(=O)Cc1ccccc1[N+](=O)[O-])NNC(=O)c1ccc([N+](=O)[O-])cc1	none (no result: Fam108B inh)
COc1ccc(NC(=O)Nc2cccc([N+](=O)[O-])c2)cc1Cl	Fam108B inh 31.7, PME-1 primary 42.3 | Fam108b inh conf 97.4 | Fam108b inh inactive
COCCCOc1cc(NCc2ccccc2)c2ncn(C(C)C)c2c1	none (no result: Fam108B inh, PME-1 primary)
Cc1csc(NC(=O)c2sc3nc(-c4cccs4)ccc3c2N)n1	Fam108B inh 31.1, PME-1 primary 45.1 (no result: PAFAH1B2 FP inh, PAFAH2 FP inh, PAFAH1B3 inh) | Fam108b inh conf inactive
O=C1c2cccc3c(O)ccc(c23)C(=O)N1Cc1ccccc1	Fam108B inh 28.4, PAFAH1B2 FP inh 26.3, PAFAH2 FP inh 49.5, PAFAH1B3 inh 35.4, pPAFAH FP inh 31.2 | Fam108b inh conf 27.8
CC(C1=C(CCN(C)C)Cc2ccccc21)c1ccccn1 (configuration not stated)	none (no result: Fam108B inh, PME-1 primary, pPAFAH FP inh)
CCOc1ccccc1NC(=O)CSc1nc2nc(-c3cccs3)cc(C(F)(F)F)c2c(=O)[nH]1	none
Cc1ccc(NC2=C(Cl)C(=O)OC2OC(=O)c2ccccc2)c(C)c1 (configuration not stated)	none
O=C(NCCc1ccccc1)C1CCCN1C(=O)Nc1ccccc1 (configuration not stated)	none
O=C(O)C(S)C(S)C(=O)O (configuration not stated)	Fam108B inh 21.1 | Fam108b inh conf inactive
CCN1CCN(c2ccc(S(=O)(=O)N3CCOCC3)cc2N)CC1	none (no result: Fam108B inh, PME-1 primary)
N=c1oc2cc(O)ccc2cc1C(=O)Nc1ccc(Cl)cc1	Fam108B inh 21.9 | Fam108b inh conf inactive
Cc1cccc(OCCn2cc(/C=N/NC(=O)c3ccncc3)c3ccccc32)c1	Fam108B inh 29.5, PME-1 primary 26.6, pPAFAH FP inh 27.6 | Fam108b inh conf inactive
O=C1C(SCCO)=C(SCCO)C(=O)c2ccccc21	Fam108B inh 51.3, PAFAH1B2 FP inh 46.0, PAFAH2 FP inh 49.8, PME-1 primary 31.1, PAFAH1B3 inh 46.5 | Fam108b inh conf 65.5 | Fam108b inh 90.0
CCCSc1nnc(NC(=O)c2sc3nc(-c4cccs4)ccc3c2N)s1	Fam108B inh 21.5, PME-1 primary 42.4 | Fam108b inh conf inactive
Cc1ccc2c(c1)c1cccc3c1n2CCN3CCC(N)=O	none
CCC(CNc1cc(OC)cc2cccnc12)NC1CCCCC1 (configuration not stated)	Fam108B inh 29.6, PME-1 primary 37.6, pPAFAH FP inh 25.4 | Fam108b inh conf inactive
CCN(CC)S(=O)(=O)c1cccc(C(=O)Nc2ccc(S(=O)(=O)NC3=NCCCCC3)cc2)c1	none
CN(C)c1ccc(/C=N/N2C(=S)SC(C)(C)C2N(O)C(=O)Nc2ccc([N+](=O)[O-])cc2)cc1 (configuration not stated)	Fam108B inh 33.3 | Fam108b inh conf 99.5
O=c1[nH]c(C(F)(F)C(F)(F)C(F)(F)F)no1	none (no result: Fam108B inh, PME-1 primary, pPAFAH FP inh)
O=c1c2ccccc2[nH]c(=S)n1CCCN1CCOCC1	none
CC(C)=CCC1=C(OCC(=O)O)C(=O)c2ccccc2C1=O	Fam108B inh 22.5, PAFAH2 FP inh 34.8, PAFAH1B3 inh 56.7 | Fam108b inh conf inactive
O=c1[nH]c(-c2ccco2)nc2sc3c(c12)CCCC3	none
CN(C)c1ccc(NC(=O)Nc2csc3ccccc23)cc1	Fam108B inh 19.4 (no result: PAFAH1B2 FP inh, PAFAH2 FP inh, PAFAH1B3 inh) | Fam108b inh conf 26.7
COc1ccc2c(Cl)c(C(=O)N/N=C/c3c(C)[nH]c4ccccc34)sc2c1	Fam108B inh 32.9, PME-1 primary 32.4 | Fam108b inh conf 20.9
Cc1ccc(S(=O)(=O)/N=C2/C=C(Sc3ncn[nH]3)C(=O)c3ccccc32)cc1	Fam108B inh 80.2, PAFAH1B2 FP inh 50.8, PAFAH2 FP inh 75.1, PME-1 primary 46.2, PAFAH1B3 inh 48.1 | Fam108b inh conf 65.4
Cc1ccc(-n2[nH]c(C)c(/C=N/Nc3ccc([N+](=O)[O-])cc3[N+](=O)[O-])c2=O)cc1C	Fam108B inh 25.2, PME-1 primary 29.8 | Fam108b inh conf inactive
CC1CC1C(=O)Nc1nc(-c2ccc(Cl)s2)cs1 (configuration not stated)	Fam108B inh 20.4 | Fam108b inh conf inactive
Oc1c(Br)cc(/C=N/n2c(-c3ccccc3)n[nH]c2=S)c(Br)c1O	Fam108B inh 34.4, pPAFAH FP inh 87.7 (no result: PAFAH1B2 FP inh, PAFAH2 FP inh, PAFAH1B3 inh) | Fam108b inh conf 41.2
O=c1cc(O)c2ccc(O)cc2o1	none
O=C(Nc1ccccc1F)Nc1cccc2ccc(O)cc12	Fam108B inh 18.4, PME-1 primary 34.1 | Fam108b inh conf inactive
COc1ccc(-c2cc(C(=O)N3CCN(S(=O)(=O)c4ccccc4)CC3)[nH]n2)cc1	none
